Values without a mark were called inactive. How the calls were made is not given here.
Potency means the concentration at half of the fitted maximal effect.

This assay has as its system HIV-1 nucleocapsid protein NCp7 (binding to TG oligonucleotide). Put plainly: HIV Nucleocapsid (AID 346).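 Further: potency is for inhibitors that block NC binding and lower polarization.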 To be noted: HIV-1 NC / fluorescein-TGTGTGTG probe, fluorescence polarization. The method in brief:
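Fluorescence polarization binding of 100 nM HIV-1 NC to 10 nM fluorescein-labelled TG4xF oligonucleotide. Buffer was Hepes pH 7.5 with 250mM NaCl, 1uM ZnCl2, TCEP and 2-mercaptoethanol. Compounds were incubated 1 hr at room temperature before the read.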
On the technique in general: Polarisation of emitted light reports the rotation of a fluorescent probe.
`O=C(c1cnccn1)N1CCC2(CCCN(Cc3nccs3)C2)CC1`: the Potency is greater than 20 µM.

`O=C(c1cnccn1)N1CCC[C@@]2(CCN(c3ccccc3)C2)C1`: the Potency was greater than 20 µM.

Take `O=C(c1cc(C(F)(F)F)cc(C(F)(F)F)c1)N1CCC2(CCCN(c3ccncc3)C2)CC1`: the Potency was greater than 20 µM.

Consider `Cn1c(=O)c(-c2cccc(C#N)c2)nc2cnc(Oc3ccccc3)nc21`, for which the Potency was greater than 20 µM.

On to `CN(C)c1ccc(-c2cncnc2NCCN2CCOCC2)cc1`, for which the Potency is greater than 20 µM.

In the case of `COCCn1c(=O)c(-c2ccc(F)cc2)nc2cnc(Nc3cccc(OC)c3)nc21`, the Potency was greater than 20 µM.

As to `COc1ncc2nc(-c3cn(C)c4ccccc34)c(=O)n(Cc3ccc(F)cc3)c2n1`, the Potency is greater than 20 µM.

With `CCNc1ncc2nc(-c3cn(C)c4ccccc34)c(=O)n(C)c2n1`, the Potency was greater than 20 µM.

For `COc1ncc2nc(-c3cc(F)cc(F)c3)c(=O)n(Cc3cccs3)c2n1`, the Potency was greater than 20 µM.

`N#CCCn1c(=O)c(-c2cccc(C#N)c2)nc2cnc(Oc3cccc(Cl)c3)nc21`: the Potency is greater than 20 µM.

Take `COc1ccc(Oc2ncc3nc(-c4cc(F)cc(F)c4)c(=O)n(CCC#N)c3n2)cc1`: the Potency was greater than 20 µM.

Consider `COc1cccc(Cn2c(=O)c(-c3cc(F)cc(F)c3)nc3cnc(N(C)C)nc32)c1`, for which the Potency was greater than 4 µM.

For `COc1cccc(Cn2c(=O)c(-c3cccc(C#N)c3)nc3cnc(N4CCOCC4)nc32)c1`, the Potency is greater than 20 µM.

For `O=C(c1csnn1)N1CCC[C@@]2(CCN(c3ccncc3)C2)C1`, the Potency is greater than 20 µM.

For `Cc1cccc(CNc2ncncc2-c2ccc(C(=O)N(C)C)cc2)c1`, the Potency is greater than 20 µM.

For `COc1ccc(C(=O)N2CCC[C@@]3(CCN(C(=O)Nc4cccc(F)c4)C3)C2)cc1`, the Potency was greater than 20 µM.

With `Cn1cccc1C(=O)N1CCC2(CCCN(c3cccc(-c4ccccc4)c3)C2)CC1`, the Potency was greater than 20 µM.

As to `CN(C)c1ncc2nc(-c3ccc(Cl)cc3)c(=O)n(C)c2n1`, the Potency was greater than 20 µM.

As for `CN(C)c1ncc2nc(-c3cc(F)cc(F)c3)c(=O)n(CCc3ccccc3)c2n1`, the Potency was greater than 20 µM.

Take `Cn1c(=O)c(-c2ccc(F)cc2)nc2cnc(Nc3ccccc3)nc21`: the Potency is greater than 20 µM.

In the case of `COc1ccc2[nH]cc(CCNc3ccnc(-c4ccoc4)n3)c2c1`, the Potency was greater than 20 µM.

On to `Clc1ccccc1-c1nc(NCc2cccs2)c2ccccc2n1`, for which the Potency was greater than 20 µM.

On to `COc1ccc(C(=O)N2CCC[C@@]3(CCN(c4ccncc4)C3)C2)cc1`, for which the Potency was greater than 20 µM.

Turning to `O=C(c1cnccn1)N1CCC2(CC1)CN(Cc1ccccc1)C2`, the Potency is greater than 20 µM.

Turning to `CNc1ncncc1-c1ccccc1C(F)(F)F`, the Potency was greater than 20 µM.

Consider `COc1ccc(NC(=O)N2CC3(CCNCC3)C2)cc1`, for which the Potency is greater than 20 µM.

In the case of `COc1ccc(C(=O)N2CCC3(CCN(C(=O)Nc4cccc(C#N)c4)CC3)CC2)cc1`, the Potency is greater than 20 µM.

As for `COc1cccc(Cn2c(=O)c(C)nc3cnc(OCc4ccccc4)nc32)c1`, the Potency was greater than 20 µM.

Take `COc1ccc(-n2c(=O)c(C)nc3cnc(OC)nc32)cc1`: the Potency was greater than 20 µM.

With `Cc1cnc(CNc2ncnc3ccc(-c4ccccc4C#N)cc23)cn1`, the Potency is greater than 20 µM.

As for `COc1ccc(NC(=O)N2CC3(CCN(C(=O)c4cc(C(F)(F)F)cc(C(F)(F)F)c4)CC3)C2)cc1`, the Potency was greater than 20 µM.

Take `O=C(c1cccc(F)c1)N1CCC[C@@]2(CCN(Cc3ccccc3)C2)C1`: the Potency was greater than 20 µM.

As for `COc1cccc(Nc2ncc3ncc(=O)n(C)c3n2)c1`, the Potency is greater than 20 µM.

Regarding `Cn1c(=O)c(-c2cc(F)cc(F)c2)nc2cnc(Nc3ccccc3)nc21`, the Potency is greater than 20 µM.

As to `O=c1c(-c2ccc(Cl)cc2)nc2cnc(N3CCOCC3)nc2n1CCc1ccccc1`, the Potency is greater than 4 µM.

Take `FC(F)(F)c1cc(CN2CCC3(CCNCC3)CC2)cc(C(F)(F)F)c1`: the Potency is greater than 20 µM.

`O=C(c1ccncc1)N1CCC2(CCCN(c3ccccc3)C2)CC1`: the Potency was greater than 20 µM.

`N#Cc1ccc(CN2CCCC3(CCN(C(=O)c4csnn4)CC3)C2)cc1`: the Potency is greater than 20 µM.

For the compound `COc1ccccc1-c1nccc(NCc2cccnc2)n1`, the Potency is greater than 20 µM.
